How the values were obtained:
Assay in all cases: PBM binding z-score (relative to random genomic background probes); higher = stronger binding; sequences stand for … in GC…GCGATTGACAGCGTAGAATGAAGG
[1] = tested on: FXR:RXRa (NR concentration 270 nM, RXRa partner concentration 90 nM)
Procedure, shortened: (§1)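 Antibodies against each partner of ligand-free nuclear receptor dimers (one per run) detected binding on custom Agilent 4×180K protein-binding microarrays after 1 h incubation. The double-stranded probes had 34-nt variable regions carrying direct-repeat seeds, single-nucleotide variants, half-site ablations and random human genomic background sequences. Binding z-scores, from regression-normalized fluorescence, use the random background probes as reference.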

[2] = tested on: LXRa:RXRa (NR concentration 270 nM, RXRa partner concentration 90 nM)
Procedure, shortened: as §1

[3] = tested on: LXRa homodimer (NR concentration 270 nM)
Procedure, shortened: as §1

[4] = tested on: LXRb:RXRa (NR concentration 270 nM, RXRa partner concentration 90 nM)
Procedure, shortened: as §1

[5] = tested on: LXRb homodimer (NR concentration 270 nM)
Procedure, shortened: as §1

[6] = tested on: PPARa:RXRa (NR concentration 270 nM, RXRa partner concentration 90 nM)
Procedure, shortened: as §1

[7] = tested on: PPARg:RXRa (NR concentration 180 nM, RXRa partner concentration 90 nM)
Procedure, shortened: as §1

[8] = tested on: PPARg:RXRa 270nM:90nM, anti-RXR (NR concentration 270 nM, RXRa partner concentration 90 nM)
Procedure, shortened: as §1

[9] = tested on: PPARg:RXRa 30nM:10nM, anti-RXR (NR concentration 30 nM, RXRa partner concentration 10 nM)
Procedure, shortened: as §1

[10] = tested on: PPARg:RXRa 90nM:30nM, anti-RXR (NR concentration 90 nM, RXRa partner concentration 30 nM)
Procedure, shortened: as §1

[11] = tested on: PPARg:RXRa DBDmut IVT, anti-RXR (DBD mutation: RXRa K156A/R161A, NR concentration 270 nM, RXRa partner concentration 90 nM)
Procedure, shortened: as §1

[12] = tested on: PPARg:RXRa IVT, anti-PPARg (NR concentration 270 nM, RXRa partner concentration 90 nM)
Procedure, shortened: as §1

[13] = tested on: PPARg DBDmut:RXRa IVT, anti-PPARg (DBD mutation: PPARg1 K132A/R137A, NR concentration 270 nM, RXRa partner concentration 90 nM)
Procedure, shortened: as §1

[14] = tested on: PPARg DBDmut IVT, anti-PPARg (DBD mutation: PPARg1 K132A/R137A, NR concentration 270 nM)
Procedure, shortened: as §1

[15] = tested on: PPARg homodimer (NR concentration 180 nM)
Procedure, shortened: as §1

[16] = tested on: PXR:RXRa (NR concentration 270 nM, RXRa partner concentration 90 nM)
Procedure, shortened: as §1

[17] = tested on: PXR homodimer (NR concentration 270 nM)
Procedure, shortened: as §1

[18] = tested on: RARa:RXR (NR concentration 270 nM, RXRa partner concentration 90 nM)
Procedure, shortened: as §1

[19] = tested on: RARa homodimer (NR concentration 270 nM)
Procedure, shortened: as §1

[20] = tested on: RARb:RXRa (NR concentration 270 nM, RXRa partner concentration 90 nM)
Procedure, shortened: as §1

| Sequence | PBM binding z-score [1] | PBM binding z-score [2] | PBM binding z-score [3] | PBM binding z-score [4] | PBM binding z-score [5] | PBM binding z-score [6] | PBM binding z-score [7] | PBM binding z-score [8] | PBM binding z-score [9] | PBM binding z-score [10] | PBM binding z-score [11] | PBM binding z-score [12] | PBM binding z-score [13] | PBM binding z-score [14] | PBM binding z-score [15] | PBM binding z-score [16] | PBM binding z-score [17] | PBM binding z-score [18] | PBM binding z-score [19] | PBM binding z-score [20] |
| --- | --- | --- | --- | --- | --- | --- | --- | --- | --- | --- | --- | --- | --- | --- | --- | --- | --- | --- | --- | --- |
| AGAACGAGGGCAATGTGTTGATAGCACGGGTGGC | 0.748 | 0.456 | -0.316 | 0.0585 | -0.324 | 1.47 | 1.55 | 1.19 | 0.0423 | 0.712 | 3.49 | 2.88 | 0.318 | -0.0765 | 0.0511 | 0.325 | 0.276 | 0.248 | -0.364 | 2.05 |
| TCATATACGTAAACAGGTGAAAGTCCGTAAGTTA | 1.15 | 1.2 | 0.468 | 1.33 | 0.615 | 1.75 | 1.14 | 2.99 | 4.45 | 3.61 | 2.72 | 1.26 | 1.21 | 1.05 | 1.24 | 1.19 | 0.801 | 1.68 | 1.67 | 0.855 |
| CGAACTAGGTCATTGACATGACAGTGAATAGTAA | 5.2 | 3.24 | 0.582 | 2.31 | -0.197 | 4.88 | 7.61 | 6.52 | 3.97 | 6.29 | 8.34 | 8.44 | 3.7 | 2.52 | 1.93 | 1.45 | -0.208 | 2.28 | 0.896 | 3.62 |
| ATATGTAGGTTAAGGGTCATTCACGTTGGTTCGC | 5.72 | 4.91 | 2.96 | 4.5 | 1.26 | 6.49 | 11.8 | 9.66 | 9.95 | 11.2 | 7.26 | 8.08 | 3.39 | 2.65 | 4.43 | 4.79 | 0.957 | 5.91 | 1.47 | 3.54 |
| CCAGACAGGTGATAAGGTAACTCAGCCTCGATTA | 0.336 | 0.0665 | -0.0911 | 0.157 | -0.187 | 0.51 | 0.555 | 0.114 | 0.063 | 0.191 | 0.812 | 0.261 | 0.0987 | -0.29 | 1.14 | -0.0216 | 0.227 | 0.472 | 0.984 | 0.359 |
| GATACAGGTTCAGCTAGAGGCCAGAGTATGGAAA | 0.427 | 0.656 | -0.157 | 0.305 | -0.537 | 1.29 | 0.495 | 0.117 | -0.177 | -0.176 | -0.632 | -0.397 | -0.984 | -1 | 0.61 | 1.19 | -0.0373 | 1.64 | 0.321 | 1.35 |
| CTAACTAGGTCAGAACAGGACAGTGAAGGATGAT | 1.45 | 0.974 | 0.159 | 0.586 | -0.0139 | 3.16 | 6.17 | 4.91 | 2.43 | 4.19 | 7.81 | 7.46 | 1.78 | 0.779 | 1.28 | 0.958 | 0.15 | 0.805 | 0.43 | 2.94 |
| AGACCAAGGTGATCGTGAGGTCGTTGATACTAAC | 1.27 | 0.891 | 0.368 | 0.98 | -0.813 | 1.58 | 0.415 | 0.494 | 0.11 | 0.313 | 0.783 | 0.9 | -0.832 | -0.109 | 0.38 | 2.79 | 0.858 | 1.72 | -0.21 | 1.32 |
| TCATACAGGTAAAGGTGAAAGTCGAACGATATGA | 1.17 | 1.57 | 0.0169 | 1.44 | 0.312 | 3.08 | 2.39 | 3.81 | 4.26 | 4.38 | 2.37 | 2.45 | 1.8 | 0.696 | 0.957 | 1.03 | 0.178 | 1.82 | 1.18 | 2.19 |
| CGTCCAAGGGCAAGGTCAGTGAAAGAGACTCGAA | 1.95 | 1.58 | -0.119 | 1.22 | -0.836 | 2.75 | 0.977 | 1.31 | -0.324 | 0.436 | 0.735 | 1.62 | -1.01 | -1.55 | 0.963 | 1.68 | -0.101 | 2.16 | 0.0198 | 3.94 |
| CAAACTAGATCAAAGGTCAAAGTCGAGCCAACCA | 5.73 | 5.82 | 5.07 | 5.77 | 3.09 | 6.79 | 11.4 | 10.2 | 11.1 | 11.9 | 4.3 | 6.8 | 1.17 | 1.55 | 4.96 | 5.7 | 1.84 | 6.94 | 2.11 | 4.83 |
| TCAGACAGGTGAACGTAACTCAGGTACGCAGTCG | 0.443 | 0.558 | -0.111 | 0.538 | -0.313 | 1.43 | 1.05 | 2.06 | 3.66 | 2.83 | 2.71 | 1.55 | 0.22 | -0.331 | 0.406 | 0.573 | 0.448 | 0.752 | 0.0461 | 1.19 |
| CCTTACGGGTCACTCCAGGTTATAGCTTCGGAGT | 5.46 | 7.43 | 1.7 | 4.64 | 0.284 | 4.05 | 3.22 | 3.66 | 1 | 2.17 | 3.23 | 3.56 | 0.585 | 0.163 | 2.23 | 4.98 | 0.446 | 3.52 | 1.34 | 3.72 |
| TCTTGTAGATCAATAGAGGTTATGAAAGTGCGCT | 0.99 | 3.56 | 0.696 | 1.68 | 0.325 | 1.9 | 0.356 | 2.08 | 2.99 | 2.41 | 1.9 | 1.34 | 0.208 | 0.487 | 0.327 | 2.9 | 0.0755 | 2.04 | 0.403 | 1.02 |
